HT1080NT lethal = kills 2HG-producing HT-1080-NT fibrosarcoma cells; HT-1080-NT fibrosarcoma viability, CellTiter-Glo ATP luminescence, 48 h; AID 686970; Potency, µM (titrated, usually from 46.1 µM), for inactives: top-dose activity, negative = less viability, hits mostly cytotoxic; actives 1.6% (n = 360,000);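 also: NT is the 2HG producing partner of a matched IDH1 knockdown line; potency is read from the fitted curve at half-maximal effect; 0% = DMSO-treated cells and -100% = media-only wells without cells; nearly all actives have a fitted effect of over 55% in size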
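Viability of the 2HG-overproducing fibrosarcoma line after 48 hours of compound exposure at 37 degrees C was determined by luminescence with CellTiter-Glo, and concentration-effect curves were then fitted and categorized.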
TDP1 cell CPT = DT40-hTDP1 cell growth loss with CPT; actives 12% (n = 420,000); AID 686979; chicken DT40 Tdp1-/-;hTDP1 cells + 20 nM CPT, ATP luminescence, 48 h; Potency, µM (top dose mostly 46.2 µM), without a hit: at the top dose activity change, negative = growth inhibition, actives largely listed as inhibitors; also: potency is read from the fitted curve at half-maximal effect; nearly all actives have a fitted effect of over 55% in size
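Chicken DT40 Tdp1-/- cells stably complemented with human TDP1 were seeded at 400 cells/well in medium containing 20 nM camptothecin, exposed to pin-transferred compounds, and grown at 37 °C for at least 48 hr. Viability was read as ATP luminescence.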
ELG1 repair inh = blocks ELG1-dependent DNA repair in HEK293T cells. AID 504467. HEK293T ELG1-luciferase reporter, luminescence, 16 h; DNA damage induced by 5-fluorouridine. Potency, µM (series often up to 46.1 µM), inactives show at the top dose activity change, negative = inhibition, most hits filed as inhibitors. actives 2.3% (n = 330,000); also: potency is read from the fitted curve at half-maximal effect; nearly all actives have a fitted effect of over 55% in size
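Quantitative HTS, concentration-response format. 2,000 cells/well co-treated with 5-fluorouridine and compound, 16 hr in 5% CO2 at 37 °C; ONE-Glo luminescence read after 30 min.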
IL-1B inflam inh = inflammasome signaling inhibition, IL-1 beta readout; activity change, % at 57.5 µM; AID 743279; actives 4.7% (n = 360,000); THP-1 LPS/ATP IL-1B secretion, AlphaLISA, 16 h; hits give low values; in the data active = activity change below about -50%; inconclusive = mostly about -30% to -49%
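Secreted IL-1B measured by AlphaLISA bead assay after 16 h compound exposure of THP-1 cells; compounds (final up to 57.5 uM) added 1 h before LPS (250 ng/mL) and ATP (1.25 mM) stimulation; lower signal means less secretion.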
HT1080 IDH1KD tx = toxicity to HT-1080 IDH1 knockdown cells (counter line); HT-1080 IDH1 knockdown viability, ATP luminescence, 48 h; Potency, µM (doses to about 46.1 µM), without a hit: at the highest dose activity, negative = toxicity, actives largely listed as cytotoxic; actives 2% (n = 360,000);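 also: potency is read from the fitted curve at half-maximal effect; 0% = DMSO wells and -100% = cell-free medium wells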
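% activity derives from luminescence (CellTiter-Glo), normalised to DMSO and no-cell wells. HT-1080-IDH1KD cells, 750/well, had 48 h compound exposure at 37 °C.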
TDP1 cell noCPT = qHTS for Inhibitors of human tyrosyl-DNA phosphodiesterase 1 (TDP1): qHTS in cells in absence of CPT; DT40 Tdp1-/- hTDP1 cells, no CPT, ATP luminescence, 48 h; actives 15% (n = 420,000); Potency, µM (top dose mostly 46.2 µM), for inactives: at the highest dose activity change, negative = growth inhibition, actives largely listed as inhibitors; also: potency is read from the fitted curve at half-maximal effect; nearly all actives have a fitted effect of over 55% in size
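Readout: luminescence from CellTiter-Glo after 30 min in the dark at RT. Cells: DT40 Tdp1-/- with stable hTDP1, 400/well. Exposure: compounds alone, ≥48 hr, 37 °C.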
Starred values were filed as active, the others as inactive; ? = inconclusive; nt = not tested or not shown. A selection: hits, their analogues and other compounds. The true share with any hit is near 19%. Unless noted, calls follow the shape of the dose curve; as a rule, active = well fitted curve in the direction sought with a large enough effect; inconclusive = small, poorly fitted or top-dose-only effect, or another doubt; inactive = no such curve, though single readings can be large; an effect the other way counts as inactive or inconclusive. Unless noted, % is scaled to controls: 0 for no effect and ±100 for the full control effect.

SMILES	HT1080NT lethal	TDP1 cell CPT	ELG1 repair inh	IL-1B inflam inh	HT1080 IDH1KD tx	TDP1 cell noCPT
c1ccc(N2CCN(c3ncnc4c3oc3ccccc34)CC2)cc1	9%	?	?	-9	7%	?
C=C(C)c1ccccc1	?	11%	12%	12	15%	-12%
COc1ccc2c(CC(=O)OCC(=O)N3CCc4ccccc43)coc2c1	1%	?	3%	13	0%	18µM*
O=C(N/N=C/c1cccnc1)c1ccc(CN2c3cccc4cccc(c34)S2(=O)=O)cc1	-27%	-25%	23µM*	-21	?	-13%
CC(=O)OCC1OC(n2cc(F)c(=O)[nH]c2=O)C(OC(C)=O)C1OC(C)=O (stereo unspecified)	3%	8.2µM*	nt	93	?	5.2µM*
Cc1ccc(-n2c(=O)c3oc4ccccc4c3n(CC(=O)Nc3ccc(F)c(Cl)c3)c2=O)cc1C	nt	-14%	nt	nt	nt	-19%
Cc1ccc(S(=O)(=O)N2CCN(c3nc(-c4cccs4)nc4ccccc34)CC2)cc1	25%	?	nt	nt	9%	11µM*
CCn1c(CNC(=O)c2ccc(OC)cc2)nnc1SCC(=O)Nc1ccc(C)cc1	nt	3%	nt	nt	nt	-10%
CC1CCN(S(=O)(=O)c2ccc3c(c2)N(CC(=O)N(C)Cc2ccccc2)C(=O)CO3)CC1	nt	?	nt	nt	nt	21µM*
Cc1ccc(NC(=O)Cn2nc(C)c3nn(-c4ccc(Cl)cc4)c(C)c3c2=O)cc1C	nt	?	nt	nt	nt	15µM*
CCOc1ccccc1C(=O)N1c2ccccc2Sc2ccccc21	?	10µM*	?	-8	?	13µM*
O=c1[nH]c(/C=C/c2ccccn2)nc2ccccc12	-10%	?	?	-81*	-5%	?
CN(C)CCCNc1nc2cc(-c3cnn(Cc4ccccc4)c3)sc2c(=O)n1C	9.2µM*	?	nt	-3	23µM*	?
Cc1cc(C)cc(OCc2cc(=O)n3c4c(sc3n2)CCCC4)c1	nt	-1%	nt	nt	nt	7%
O=C(O)CCC(=O)c1ccc2c(c1)OCCO2	0%	-13%	24%	-1	-1%	-2%
Nc1ccc(OCc2ccccc2)cc1[N+](=O)[O-]	3%	-12%	nt	-8	-26%	-7%
CCOC(=O)C1CCN(C(=O)c2ccc(NS(=O)(=O)c3ccc(F)cc3C)cc2)CC1	-3%	-25%	9%	-97*	-5%	?
CCOc1cc(/C=N\NC(=O)Cc2ccccc2)ccc1OCC(=O)Nc1ccc(C)c(C)c1	4%	13µM*	?	18	10%	21µM*
COc1ccccc1C1CC(c2ccc(NS(C)(=O)=O)cc2)=NN1C(=O)c1ccccc1 (stereo unspecified)	-1%	-24%	?	-15	1%	?
Cc1nc(-c2ccccc2)sc1C(=O)Nc1ccc(S(N)(=O)=O)cc1	?	-25%	?	-5	-1%	13µM*
COC(=O)C1=C(C(=O)OC)[C@]2([C@@H]3CC=CCN[C@@H](Cc4ccccc4)C(=O)N3Cc3ccccc3)C=C[C@H]1O2	9%	18µM*	nt	10	6%	12µM*
O=c1[nH]c(/C=C/c2cccc3ccccc23)nc2ccccc12	8%	?	?	23	3%	?
Cc1nc2c(C#N)c[nH]n2c(=O)c1CCO	11%	?	17%	-9	24%	?
COc1ccc2c(c1)OC[C@H]1[C@H]2N2C(=O)CN(CCc3c[nH]c4ccccc34)C(=O)[C@@]2(C)[C@H]1c1ccccc1	-21%	?	5.8µM*	-23	-1%	?
Cc1c(C(=O)N2CCC(C)CC2)oc2ccc3c(c12)C(O)CC1(CCCCC1)O3 (stereo unspecified)	?	16µM*	10%	-21	9.2µM*	?
SMILES	HT1080NT lethal	TDP1 cell CPT	ELG1 repair inh	IL-1B inflam inh	HT1080 IDH1KD tx	TDP1 cell noCPT
Cn1c(=O)n(C)c2cc(N3CCOCC3)c(NC(=O)c3cccc(Cl)c3)cc21	8%	12%	12%	-4	16%	26%
CS(=O)(=O)c1ccccc1-c1nc(-c2cccc(Cl)c2)no1	-14%	4%	-8%	-23	-7%	?
COc1cc(/C=N\Nc2ccc([N+](=O)[O-])cc2)ccc1OCC(=O)Nc1ccc(C)c(C)c1	-1%	?	?	55	4%	18µM*
O=Cc1cc(OCc2ccccc2)ccc1[B-](F)(F)F	-22%	1.3µM*	nt	-3	-16%	2.1µM*
O=C(Nc1ccccc1F)C1CCCN1S(=O)(=O)c1cccc2nsnc12 (stereo unspecified)	4%	8%	3%	33	11%	24%
COc1cccc(-c2csc(N3CCN(CC(=O)NNC(=O)c4ccc(Cl)cc4)CC3)n2)c1	?	?	?	0	11µM*	?
COc1ccc(C(CNC(=O)c2cccc(S(=O)(=O)N3CCCCC3)c2)N2CCCC2)cc1 (stereo unspecified)	-2%	-26%	1%	?	-1%	-9%
Cc1ccc(S(=O)(=O)N2CCN(c3nc(-c4cnccn4)nc4ccccc34)CC2)cc1	1%	?	nt	nt	1%	18µM*
COc1ccc(C(C)=O)cc1CSc1nnc(-c2ccc(Cl)cc2)n1-c1ccccc1	?	13µM*	?	-23	?	13µM*
CCCN(CC(=O)Nc1ccc(C(N)=O)cc1)CC(=O)Nc1ccc(F)c(F)c1F	11%	11%	?	7	-2%	-2%
O=C1/C(=C/c2ccc(N3CCCC3)cc2)NC(=S)N1C1CC1	6.3µM*	16µM*	?	-77*	7.9µM*	16µM*
CN(C(=O)CN(C)S(=O)(=O)c1ccc(F)cc1)c1c(N)n(Cc2ccccc2)c(=O)[nH]c1=O	-2%	14%	13%	10	3%	-5%
CCOc1ccc(Cl)cc1-c1cc(C(=O)NCc2cccc(C(F)(F)F)c2)[nH]n1	?	10µM*	nt	-22	?	13µM*
Fc1ccc(-n2cc(-c3ccccc3)[n+]3c2SCC3)cc1	-3%	-30%	-23%	38	?	?
Cc1cn2c(=O)cc(COc3ccc(Cl)cc3)nc2s1	nt	-5%	nt	nt	nt	0%
C=CCC(C(=O)Oc1c(C(C)(C)C)cc(C)cc1C(C)(C)C)c1ccccc1 (stereo unspecified)	19%	-27%	17%	23	29%	?

High-throughput results: PubChem BioAssay, National Center for Advancing Translational Sciences (NCATS)
